Screening results from PubChem.
Rows were chosen to be rich in hits. Some 19% of all compounds tested hit in one or more screens of this group.
HT1080 IDH1KD tx: HT-1080 IDH1 knockdown cell toxicity (counter line); HT-1080 IDH1 knockdown viability, ATP luminescence, 48 h; Potency, µM (series often up to 46.1 µM), actives largely listed as cytotoxic; 2% of 360,000 active; AID 686971
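Knockdown cells (IDH1KD HT-1080) received compounds 2 h after plating at 750 cells/well and were kept 48 h at 37 °C in 5% FBS RPMI. A CellTiter-Glo luminescence read gave % activity for curve fitting.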
DT40 TDP1 no CPT: qHTS for Inhibitors of human tyrosyl-DNA phosphodiesterase 1 (TDP1): qHTS in cells in absence of CPT; 15% of 420,000 active; DT40 Tdp1-/- hTDP1 cells, no CPT, ATP luminescence, 48 h; AID 686978, 2013; Potency, µM (titrated, usually from 46.2 µM), actives largely listed as inhibitors; also: nearly all actives have a fitted effect of over 55% in size
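Growth kinetics read by CellTiter-Glo luminescence after ≥48 hr at 37 °C. Cells: DT40 Tdp1-/- stably carrying human TDP1, 400 per well, compound exposure in the absence of CPT (DMSO vehicle).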
TDP1 cell CPT: growth inhibition of DT40 Tdp1-/-;hTDP1 cells with camptothecin (screen for TDP1 inhibitors) | chicken DT40 Tdp1-/-;hTDP1 cells + 20 nM CPT, ATP luminescence, 48 h | Potency, µM (titrated, usually from 46.2 µM), most hits filed as inhibitors | 12% of 420,000 active | AID 686979; also: nearly all actives have a fitted effect of over 55% in size
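Chicken DT40 Tdp1-/- cells stably complemented with human TDP1 were seeded at 400 cells/well in medium containing 20 nM camptothecin, exposed to pin-transferred compounds, and grown at 37 °C for at least 48 hr. Viability was read as ATP luminescence.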
HT1080NT lethal: kills 2HG-producing HT-1080-NT fibrosarcoma cells | HT-1080-NT fibrosarcoma viability, CellTiter-Glo ATP luminescence, 48 h | Potency, µM (titrated, usually from 46.1 µM), most hits filed as cytotoxic | 1.6% of 360,000 active | AID 686970;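 also: NT is the 2HG producing partner of a matched IDH1 knockdown line; nearly all actives have a fitted effect of over 55% in size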
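Compounds were tested in concentration-response format on HT-1080-NT cells for 48 hours at 37 degrees C. Cell viability came from CellTiter-Glo luminescence; curves were classified by r2, response magnitude and activity.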
KB-V1 MDR tox: KB-V1 MDR subline cytotoxicity; Potency, µM (titrated, usually from 46.1 µM), usual class: cytotoxic; KB-V1 MDR cells viability, CellTiter-Glo, 72 h; AID 1347076; 3.4% of 400,000 active; also: nearly all actives have a fitted effect of over 60% in size
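Potencies derive from concentration-effect curves fitted to normalized luminescence (CellTiter-Glo) of KB-V1 cells treated for 72 h at 37 degrees C in phenol-red-free DMEM containing 10% FBS.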
KB-3-1 cytotox: kills parental KB-3-1 adenocarcinoma cells. AID 1347075. KB-3-1 viability, CellTiter-Glo ATP luminescence, 72 h. 1.4% of 400,000 active. Potency, µM (titrated, usually from 46.1 µM), hits mostly cytotoxic; also: nearly all actives have a fitted effect of over 60% in size
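Using CellTiter-Glo luminescence, growth of non-resistant KB-3-1 adenocarcinoma cells is assessed 72 h after pin-tool compound addition at 37 °C. Normalized responses across the concentration series yield fitted curves.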
A number is an active result; [ ] = dose if it differs, or a comment. Calls follow the shape of the dose curve; as a rule, active = well fitted curve in the direction sought with a large enough effect; inconclusive = small, poorly fitted or top-dose-only effect, or another doubt; inactive = no such curve, though single readings can be large; an effect the other way counts as inactive or inconclusive.

O=S(=O)(NCc1csc(-c2ccccc2)n1)c1ccccc1 was read as DT40 TDP1 no CPT inactive and TDP1 cell CPT inactive.
Screening CCCC(=O)N1CCC1(C)C(=O)NS(=O)(=O)c1cc2c(cc1C)CCCS2(=O)=O (stereo unspecified) returned HT1080 IDH1KD tx inactive, DT40 TDP1 no CPT inactive, TDP1 cell CPT inactive, HT1080NT lethal inactive, KB-V1 MDR tox inactive and KB-3-1 cytotox inactive.
`O=c1c2c3nc4ccccc4nc3n(/N=C/c3ccccn3)c2ncn1-c1ccccc1` gave HT1080 IDH1KD tx inconclusive, DT40 TDP1 no CPT inconclusive, TDP1 cell CPT 2.6µM, HT1080NT lethal 5.8µM, KB-V1 MDR tox inconclusive and KB-3-1 cytotox inactive.
Screening [O-][n+]1c2ccc3nonc3c2nn1-c1ccccc1Cl returned HT1080 IDH1KD tx inactive, DT40 TDP1 no CPT inactive, TDP1 cell CPT inactive, HT1080NT lethal inactive, KB-V1 MDR tox inconclusive and KB-3-1 cytotox inactive.
COc1ccccc1/C=C1\SC(=S)N(CCC(=O)NCCCN2CCOCC2)C1=O was read as HT1080 IDH1KD tx inactive, DT40 TDP1 no CPT inconclusive, TDP1 cell CPT inactive, HT1080NT lethal inactive, KB-V1 MDR tox inactive and KB-3-1 cytotox inactive.
For CC(=O)Nc1ccc(Nc2nc3ccc(Cl)cc3n3cnnc23)cc1 the results were DT40 TDP1 no CPT inactive and TDP1 cell CPT inactive.
Cc1cc(-c2ccnc(-n3ncc(C(=O)NCC4CCCN(C)C4)c3C3CC3)n2)c(C)s1 (stereo unspecified) was read as DT40 TDP1 no CPT inactive and TDP1 cell CPT inactive.
For Cc1ccc(-n2c(C)c([N+](=O)[O-])c3ccc(O)c(CN(C)C)c32)cc1 the results were HT1080 IDH1KD tx inactive, DT40 TDP1 no CPT inconclusive, TDP1 cell CPT inconclusive, HT1080NT lethal inactive, KB-V1 MDR tox inactive and KB-3-1 cytotox inactive.
CCC(C(=O)NCc1ccco1)n1nc(C)n2c(cc3occc32)c1=O (stereo unspecified) was read as HT1080 IDH1KD tx inactive, DT40 TDP1 no CPT inactive, TDP1 cell CPT inactive, HT1080NT lethal inactive, KB-V1 MDR tox inactive and KB-3-1 cytotox inactive.
`CCOC(=O)c1c(C)n(-c2ccccc2)c2ccc(OC(=O)c3cccc(Cl)c3)cc12` gave DT40 TDP1 no CPT 26µM, TDP1 cell CPT inconclusive, KB-V1 MDR tox inactive and KB-3-1 cytotox inactive.
For CCN(c1ccccc1)c1ncnc2c1cnn2-c1ccc(OC)cc1 the results were DT40 TDP1 no CPT 5.2µM, TDP1 cell CPT 8.2µM, KB-V1 MDR tox inactive and KB-3-1 cytotox inactive.
`CCCCc1c(-c2ccccc2OC)ncn1CCc1ccccc1` gave HT1080 IDH1KD tx 20.6µM, DT40 TDP1 no CPT inconclusive, TDP1 cell CPT 20.6µM, HT1080NT lethal 18.4µM, KB-V1 MDR tox 11.6µM and KB-3-1 cytotox inconclusive.
O=C(CSc1nnc(-c2cccs2)o1)Oc1ccc(Cl)cc1 was read as DT40 TDP1 no CPT inactive, TDP1 cell CPT inactive, KB-V1 MDR tox inactive and KB-3-1 cytotox inactive.
For CCOC(=O)c1cc2sccc2n1CC(=O)C(C)(C)C the results were HT1080 IDH1KD tx inactive, DT40 TDP1 no CPT inactive, TDP1 cell CPT inactive, HT1080NT lethal inactive, KB-V1 MDR tox inactive and KB-3-1 cytotox inactive.
O=C(Nc1ccc([N+](=O)[O-])cc1)Nc1ccc(Cl)cc1F was read as HT1080 IDH1KD tx inactive, DT40 TDP1 no CPT 1.64µM, TDP1 cell CPT 2.59µM, HT1080NT lethal inactive, KB-V1 MDR tox 18.4µM and KB-3-1 cytotox inconclusive.
`CC(=O)OCC(=O)C1CCC2C3CCC4=CC(=O)C=CC4(C)C3CCC12C` (stereo unspecified) gave HT1080 IDH1KD tx inactive, DT40 TDP1 no CPT inconclusive, TDP1 cell CPT inconclusive, HT1080NT lethal inactive, KB-V1 MDR tox 16µM and KB-3-1 cytotox inactive.
Screening CCCc1ccc(OCc2ccc(C(=O)N3CCN(c4ccccn4)CC3)o2)c(OC)c1 returned HT1080 IDH1KD tx inconclusive, DT40 TDP1 no CPT 20.6µM, TDP1 cell CPT inconclusive, HT1080NT lethal inconclusive, KB-V1 MDR tox 3.66µM and KB-3-1 cytotox inactive.
`CC12CCC(=O)N1C(C(=O)NNC(=O)c1ccc(Br)cc1)CS2` (stereo unspecified) gave HT1080 IDH1KD tx inactive, DT40 TDP1 no CPT inactive, TDP1 cell CPT inactive, HT1080NT lethal inactive, KB-V1 MDR tox inconclusive and KB-3-1 cytotox inactive.
`O=C(CSc1nc(-c2ccccc2)no1)N1CCCCC1` gave DT40 TDP1 no CPT 3.7µM, TDP1 cell CPT inconclusive, KB-V1 MDR tox inactive and KB-3-1 cytotox inactive.
COc1ccc(-c2[nH]c(-c3ccc(C)cc3)nc2SCC(=O)NCC2CCCO2)cc1 (stereo unspecified) was read as DT40 TDP1 no CPT inconclusive, TDP1 cell CPT inconclusive, KB-V1 MDR tox inactive and KB-3-1 cytotox inactive.
CCC1(C)Cc2c(sc3nc(SC)n(-c4ccc(C)cc4)c(=O)c23)CO1 (stereo unspecified) was read as DT40 TDP1 no CPT 15µM, TDP1 cell CPT inconclusive, KB-V1 MDR tox inactive and KB-3-1 cytotox inactive.
`CC(C)N(C(=O)[C@H]1C[C@H](CC(=O)NCCc2ccccn2)C(=O)N2CCc3c([nH]c4cc(-c5ccco5)ccc34)[C@]12C)C(C)C` gave HT1080 IDH1KD tx inactive, DT40 TDP1 no CPT inconclusive, TDP1 cell CPT inconclusive, HT1080NT lethal inactive, KB-V1 MDR tox inactive and KB-3-1 cytotox inactive.
`Cc1cc2oc(=O)cc(CN3CCCC3)c2cc1Cl` gave HT1080 IDH1KD tx inactive, DT40 TDP1 no CPT inactive, TDP1 cell CPT inactive, HT1080NT lethal inactive, KB-V1 MDR tox inactive and KB-3-1 cytotox inactive.
For C[C@H]1COC(=O)[C@@H](Cc2ccc(F)cc2)C/C=C\C[C@@H](CC(=O)NCCO)C(=O)N1 the results were HT1080 IDH1KD tx inactive, DT40 TDP1 no CPT inactive, TDP1 cell CPT inactive, HT1080NT lethal inactive, KB-V1 MDR tox inactive and KB-3-1 cytotox inactive.
`CC(Oc1ccc(Cl)cc1Cl)C(=O)NNC(=O)C(=O)N1CCCC1` (stereo unspecified) gave HT1080 IDH1KD tx inactive, DT40 TDP1 no CPT inconclusive, TDP1 cell CPT inactive, HT1080NT lethal inactive, KB-V1 MDR tox inconclusive and KB-3-1 cytotox inactive.
Screening CCC1CN(C(=O)NCc2ccc(F)cc2)c2cc(C)ccc2O1 (stereo unspecified) returned HT1080 IDH1KD tx inactive, DT40 TDP1 no CPT inconclusive, TDP1 cell CPT inconclusive, HT1080NT lethal inactive, KB-V1 MDR tox inactive and KB-3-1 cytotox inconclusive.
`C/C(=N\Nc1nc(-c2cc(C)ccc2C)cs1)c1cc2c(ccc3ccccc32)oc1=O` gave HT1080 IDH1KD tx inactive, DT40 TDP1 no CPT 16µM, TDP1 cell CPT inconclusive, HT1080NT lethal inactive, KB-V1 MDR tox inconclusive and KB-3-1 cytotox inconclusive.
N#Cc1c(N2CCSCC2)nsc1-c1ccccc1Cl was read as HT1080 IDH1KD tx inconclusive, DT40 TDP1 no CPT inactive, TDP1 cell CPT inconclusive, HT1080NT lethal inactive, KB-V1 MDR tox 4.61µM and KB-3-1 cytotox 3.66µM.
`CCN(C(=O)COC(=O)CNS(=O)(=O)c1ccc(SC)c([N+](=O)[O-])c1)C1CCCCC1` gave HT1080 IDH1KD tx inactive, DT40 TDP1 no CPT inactive, TDP1 cell CPT inactive, HT1080NT lethal inactive, KB-V1 MDR tox inactive and KB-3-1 cytotox inactive.
Screening COc1ccc(C(OCC(O)CNCCc2ccccc2)c2ccc(OC)cc2)cc1 (stereo unspecified) returned HT1080 IDH1KD tx 23µM, DT40 TDP1 no CPT 18µM, TDP1 cell CPT 23µM, HT1080NT lethal 23µM, KB-V1 MDR tox 16µM and KB-3-1 cytotox inconclusive.
Screening O=C(N/N=C/c1cc([N+](=O)[O-])cc(Br)c1O)C12CC3CCC(CC(C3)C1)C2 returned HT1080 IDH1KD tx inactive, DT40 TDP1 no CPT 23µM, TDP1 cell CPT inconclusive, HT1080NT lethal inactive, KB-V1 MDR tox inconclusive and KB-3-1 cytotox inconclusive.
